Data published in PubChem BioAssay (NCI).
The panel holds about 79,000 compounds, 15% with a hit somewhere; the sample as a whole holds those more often. Active and inactive are the calls of the source. Cut-off read from the data, not from the text of the source: active = growth inhibition above about 70%; inactive = the rest.

Assays:
[1] = NCI Yeast Anticancer Drug Screen. Data for the rad50 strain (AID 155);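 note: 0% = growth of vehicle-only cultures of the same strain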; settings: S. cerevisiae rad50 strain growth inhibition, hits give high values
Outline: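 A DNA repair-deficient yeast mutant serves as the test organism; compound-induced growth inhibition is calculated against vehicle-treated cells.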

[2] = NCI Yeast Anticancer Drug Screen. Data for the mec2-1 strain (AID 157); settings: S. cerevisiae mec2-1 strain, hits give high values
Outline: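 Using mec2-1 yeast: add compound, measure growth, express inhibition versus vehicle-treated cultures.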

[3] = NCI Yeast Anticancer Drug Screen. Data for the sgs1 mgt1 strain (AID 161);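 note: 0% = growth of cultures given vehicle only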; settings: S. cerevisiae sgs1 mgt1 strain, hits give high values
Outline: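 This yeast growth screen uses a strain with defined DNA-repair lesions; compound-treated growth is compared with vehicle-treated growth.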

[4] = NCI Yeast Anticancer Drug Screen. Data for the cln2 rad14 strain (AID 165);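 note: 0% = growth equal to vehicle treated cultures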; settings: S. cerevisiae cln2 rad14 strain, hits give high values
Outline: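 Yeast strain cln2 rad14, bearing defects in cell cycle control and DNA repair, serves as the test system; values reflect growth inhibition compared with vehicle.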

[5] = NCI Yeast Anticancer Drug Screen. Data for the bub3 strain (AID 167); settings: S. cerevisiae bub3 mutant strain, hits give high values
Outline: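 Inhibition values come from growth of compound-treated mutant yeast normalised to vehicle-treated controls.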

[6] = NCI Yeast Anticancer Drug Screen. Data for the mlh1 rad18 strain (AID 175); settings: S. cerevisiae mlh1 rad18 strain growth inhibition, hits give high values
Outline: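 Steps: expose repair-defective yeast to compound; measure growth; express inhibition against vehicle-treated controls.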

[7] = at 5.0 µM (retest, dose inferred, filed as 0.5)
[8] = at 50.0 µM (retest, dose inferred, filed as 5.0)

Measured: growth inhibition

Oc1cc(CNCc2ccccc2)c(O)c(CNCc2ccccc2)c1
inactive: [1]; [7] 10% | [1]; [8] 10% | [1]; at 50.0 µM -4% | [2]; [7] 17% | [2]; [8] 24% | [2]; at 50.0 µM 31.9% | [3]; [7] 5% | [3]; [8] 11% | [3]; at 50.0 µM 5.25% | [4]; [7] 3% | [4]; [8] -13% | [4]; at 50.0 µM 38.2% | [5]; [7] -1% | [5]; [8] -4% | [5]; at 50.0 µM 1.95% | [6]; [7] 8% | [6]; [8] 15% | [6]; at 50.0 µM 17%

COc1ccc2nccc(C(=O)CBr)c2c1
active: [1]; at 50.0 µM 92% | [2]; at 50.0 µM 93% | [3]; at 50.0 µM 97.4% | [5]; at 50.0 µM 97.2% | [6]; at 50.0 µM 96.6%
inactive: [1]; [7] 24% | [1]; [8] 23% | [2]; [7] 32% | [2]; [8] -5% | [3]; [7] 61% | [3]; [8] 20% | [4]; [7] -1% | [4]; [8] 10% | [4]; at 50.0 µM 31.3% | [5]; [7] 13% | [5]; [8] 34% | [6]; [7] 31% | [6]; [8] 37%

CC1=C(C(=O)Nc2ccccc2)C(c2cc(Cl)cc(Cl)c2)C(C(=O)Nc2ccccc2)=C(C)N1
active: [1]; at 50.0 µM 87% | [2]; at 50.0 µM 85.5% | [3]; at 50.0 µM 83% | [6]; at 50.0 µM 74.1%
inactive: [1]; [7] 2% | [1]; [8] 2% | [2]; [7] 19% | [2]; [8] 19% | [3]; [7] 11% | [3]; [8] 11% | [4]; [7] 5% | [4]; [8] 5% | [4]; at 50.0 µM 63.1% | [5]; [7] -11% | [5]; [8] -11% | [5]; at 50.0 µM 63.4% | [6]; [7] -4% | [6]; [8] -4%

N=C1C(=O)c2ccccc2-c2ccccc21
inactive: [1]; [7] -93% | [2]; [7] -25% | [3]; [7] -35% | [4]; [7] -75% | [5]; [7] -20% | [6]; [7] -86%
active: [1]; [8] 97% | [1]; at 50.0 µM 96.3% | [2]; [8] 99% | [2]; at 50.0 µM 96.3% | [3]; [8] 98% | [3]; at 50.0 µM 97.3% | [4]; [8] 98% | [4]; at 50.0 µM 91.3% | [5]; [8] 97% | [5]; at 50.0 µM 97% | [6]; [8] 97% | [6]; at 50.0 µM 95.7%

Nn1c2ccccc2c2ccccc21
active: [6]; at 50.0 µM 75.1%
inactive: [1]; [7] -106% | [1]; [8] -52% | [1]; at 50.0 µM 35% | [2]; [7] -44% | [2]; [8] -53% | [2]; at 50.0 µM 11.8% | [3]; [7] -32% | [3]; [8] -25% | [3]; at 50.0 µM 8.1% | [4]; [7] -54% | [4]; [8] -77% | [4]; at 50.0 µM 12% | [5]; [7] -72% | [5]; [8] -80% | [5]; at 50.0 µM -6% | [6]; [7] -78% | [6]; [8] 6%

CCC1([N+](=O)[O-])COC(c2ccc3c(c2)OCO3)OC1 (configuration not stated)
inactive: [1]; [7] -9% | [1]; [8] -11% | [1]; at 50.0 µM -1.7% | [2]; [7] -14% | [2]; [8] -1% | [2]; at 50.0 µM -3.15% | [3]; [7] -1% | [3]; [8] -47% | [3]; at 50.0 µM 11.7% | [4]; [7] 10% | [4]; [8] 21% | [4]; at 50.0 µM -1.9% | [5]; [7] 14% | [5]; [8] -23% | [5]; at 50.0 µM 3.35% | [6]; [7] -18% | [6]; [8] -6% | [6]; at 50.0 µM 4.45%

CC1CCC(C(O)(C(=O)O)C2CCC(C)CC2)CC1 (configuration not stated)
inactive: [1]; [7] 23% | [1]; [8] 30% | [1]; at 50.0 µM 37.9% | [2]; [7] 26% | [2]; [8] 39% | [2]; at 50.0 µM 19.3% | [3]; [7] 34% | [3]; [8] 61% | [3]; at 50.0 µM 10.2% | [4]; [8] 57% | [4]; at 50.0 µM 47.6% | [5]; [7] 25% | [5]; [8] -73% | [5]; at 50.0 µM 49.1% | [6]; [7] 15% | [6]; [8] 23% | [6]; at 50.0 µM 49.7%
active: [4]; [7] 78%

CC(C)C1(C)C(C#N)(C#N)C1(C#N)C#N
inactive: [1]; [7] -94% | [2]; [7] -35% | [3]; [7] -46% | [4]; [7] -46% | [4]; [8] 22% | [4]; at 50.0 µM 48.4% | [5]; [7] -39% | [6]; [7] -77%
active: [1]; [8] 94% | [1]; at 50.0 µM 79.8% | [2]; [8] 92% | [2]; at 50.0 µM 91.5% | [3]; [8] 90% | [3]; at 50.0 µM 95.5% | [5]; [8] 91% | [5]; at 50.0 µM 92% | [6]; [8] 94% | [6]; at 50.0 µM 95.8%

C1=NN(c2ccccc2)C2c3ccccc3CCCC12 (configuration not stated)
inactive: [1]; [7] 8% | [2]; [7] 18% | [3]; [7] 8% | [4]; [7] -4% | [5]; [7] 5% | [6]; [7] -2%
active: [1]; [8] 98% | [1]; at 50.0 µM 99.2% | [2]; [8] 99% | [2]; at 50.0 µM 98.7% | [3]; [8] 99% | [3]; at 50.0 µM 99% | [4]; [8] 98% | [4]; at 50.0 µM 98.8% | [5]; [8] 99% | [5]; at 50.0 µM 99.1% | [6]; [8] 99% | [6]; at 50.0 µM 98.7%
